Experimental data taken from ChEMBL document CHEMBL4513216, “Probing the Open Global Health Chemical Diversity Library for Multistage-Active Starting Points for Next-Generation Antimalarials” (ACS Infect Dis, 2020).
About 2,100 (3.2%) of roughly 65,000 compounds showed an effect of 50% or more. The median lay at about -52%. Many of the other results were omitted from the sample, so strong results are more common in it than they were.

Tested on: Plasmodium falciparum
Assay: Screen against P. falciparum Asexual Blood Stage (ABS), at 5uM
Assay type: functional, Dd2
Conditions: tested at 5 uM

| Structure (SMILES) | INHIBITION |
| --- | --- |
| CCc1cc(N2C[C@H](C3CC3)[C@@H](N)C2)nc(N2CCCC2)n1 | 69.6% |
| Cc1noc(C)c1-c1cccc(CC2CCN(C(=O)c3cscn3)C2)n1 (stereo unspecified) | -100% |
| Cc1c(C)n(Cc2ccncc2)c2nc3c(c(N)c12)CCCC3 | -12.1% |
| O=C(c1cc(Cl)ccc1F)N1CCCC1Cn1cccn1 (stereo unspecified) | -101% |
| Cc1ccc(C(CNCc2nccn2C)N2CCOCC2)s1 (stereo unspecified) | -28.6% |
| CCc1c(C)sc2ncnc(N3C[C@H](O)[C@@H](N4CCCC4)C3)c12 | 62% |
| O=C1c2cc(Br)cc(Br)c2OCC1(CN1CCCC1)CN1CCCC1 | -65.9% |
| CCc1nccn1-c1cccc(C2CCCN(C3CCCCC3)C2)n1 (stereo unspecified) | 53.2% |
| COc1cccc(CN2CCC3(CC2)CCN(c2ncccn2)C3)c1 | 0.0663% |
| CCn1ncnc1CN1CCc2[nH]cnc2C1Cc1ccccc1 (stereo unspecified) | -61.6% |
| c1coc(-c2noc(CN3CCCC(Cn4cncn4)C3)n2)c1 (stereo unspecified) | -29% |
| COc1ccc(-c2cnc(N)nc2C2CCCNC2)cc1 (stereo unspecified) | -91.8% |
| CCOc1cc(C)nc(N2CCN(C(=O)C(C)NC(C)=O)CC2)n1 (stereo unspecified) | -92.3% |
| CN1CC(c2ccccc2)CC2(CCN(C(=O)c3ccccc3)CC2)C1 (stereo unspecified) | 18.1% |
| c1ccc(C[C@H]2CN(Cc3nccs3)CC[C@H]2OCC2CC2)cc1 | 40.9% |
| CC(=O)Nc1nc(C(=O)N2CCCC(n3nc(C)nc3C)C2)cs1 (stereo unspecified) | -113% |
| CC(O)CNCc1c[nH]nc1-c1cc2ccccc2o1 (stereo unspecified) | -15.3% |
| c1ccc(SCCN2CCCC(Cn3ccnc3)C2)cc1 (stereo unspecified) | -1.54% |
| CC(C)NC(=O)CN1CCC(c2cccc(F)c2)C1 (stereo unspecified) | 54.9% |
| CN(CCN1CCOC1=O)CC(=O)Nc1ccc(Cl)c(C(F)(F)F)c1 | -56.7% |
| COCCN(Cc1ccc(C)cc1)CC1CCOC1 (stereo unspecified) | -104% |
| COc1cccc(-c2cc(CN)ccc2F)c1F | -77.3% |

| Structure (SMILES) | INHIBITION |
| --- | --- |
| CN(C)CC1(O)CCN(S(=O)(=O)c2cccc(F)c2)C1 (stereo unspecified) | 66.7% |
| CN1CCN(Cc2ccccc2CNC(=O)c2ccc(Br)cc2F)CC1 | 48.8% |
| Cc1ccc(CN2CC[C@@H]3[C@@H](CO[C@H]3CN(C)C)C2)o1 | -21.4% |
| Cc1ccc(OC2(C(=O)N(C)Cc3ccoc3)CCNCC2)cc1 | 63.5% |
| c1coc(-c2noc(CN3CCc4cncnc4C3)n2)c1 | 31% |
| CN(C)CC(C)(C)Cn1cnc(-c2ccccc2)c1-c1ncc[nH]1 | -81.8% |
| COc1ccc(CN2C[C@H](OCC3CCOCC3)[C@H]3COC[C@H]32)cc1 | -12.7% |
| Cc1nc(CN2CCCC(c3cc(C(F)(F)F)[nH]n3)C2)cs1 (stereo unspecified) | -50.2% |
| CCc1ccsc1C(=O)N1CCN(CCN2C(=O)CCC2=O)CC1 | -170% |
| CN1CCN(c2ccncc2S(=O)(=O)N2CCCCC2)CC1 | -92.3% |
| COc1ccc(NC2CCCN(Cc3cnc(N(C)C)s3)C2)cc1OC (stereo unspecified) | -54.2% |
| O=C(c1ccc(COc2ccc(Cl)cc2)o1)N1N=CCC1(O)C(F)(F)F (stereo unspecified) | -121% |
| COc1cc(C(C)NCc2cscn2)ccc1SC(F)F (stereo unspecified) | 52.5% |
| Cc1ccccc1C(=O)N1Cc2c(Cn3ccnc3)nn(C)c2C1 | -35.3% |
| C/C(NC(=O)c1ccco1)=C1/C(=O)C[C@@H]2[C@H]1C2(C)C | -86.3% |
| CCn1cnnc1C1CCN(C(=O)c2cnn(C(C)(C)C)c2)CC1 | -133% |
| Cc1cc(C)n(C2CN(CC(O)c3ccc(F)cc3)C2)n1 (stereo unspecified) | 62.8% |
| Cc1nc(C(=O)N(C)[C@@H]2CCC[C@@H](Oc3ccccc3)[C@@H]2O)co1 | -3.45% |
| CCCN1CCc2nc(N3CCOCC3)nc(NC(C)C)c2C1 | -33.6% |
| Cc1csc2c(N3CCC(NCCCc4cnn(C)c4)CC3)ncnc12 | -10.6% |
| Cc1cccc(C2(C(=O)NCC3CN(C)CCO3)CC2)c1 (stereo unspecified) | 0.579% |
| Cc1cc(C2NC(=O)CN2Cc2ccc(Br)cc2)cc(C)c1O (stereo unspecified) | -78.2% |

| Structure (SMILES) | INHIBITION |
| --- | --- |
| CC(=O)N(C)c1nc(CN2CCCCC2Cn2cncn2)cs1 (stereo unspecified) | -125% |
| CCOC(=O)C1CCN(C(=O)CN2CCCC2c2ccsc2)CC1 (stereo unspecified) | 50.9% |
| Cc1ccc(C(=O)N2C[C@H]3CCC[C@@]3(COc3ccccn3)C2)nc1 | 9.4% |
| Cc1ccc(C(C)NC(=O)CSCC(N)=O)cc1 (stereo unspecified) | -54.8% |
| Cc1ccccc1SCC(=O)NS(=O)(=O)c1ccc2c(c1)OCCO2 | -14.4% |
| Cc1sc2ncnc(N3CCC(N(C)Cc4cnn(C)c4)CC3)c2c1C | 23.5% |
| COc1cc(NC(=O)NCc2nccn2C)ccc1Br | -84.1% |
| Cc1cnc(N2C[C@H]3CCCC(N(C)Cc4ccccn4)[C@H]3C2)nc1 (stereo partly specified) | -4.92% |
| O=C(O)CCCC(=O)Nc1cnn(COc2ccc(F)cc2Cl)c1 | -39.2% |
| COc1ccccc1N1CCC(CNCc2cccc(OC)c2OC)C1 (stereo unspecified) | 57% |
| CN(C)C1Cc2ccccc2N(S(=O)(=O)c2ccccc2C#N)C1 (stereo unspecified) | 56.6% |
| CCn1c(=NC(=O)CSCC(=O)Nc2nccs2)sc2ccccc21 | 32.3% |
| Nc1cc(-c2cc(O)cc(C(=O)O)c2)c2cc[nH]c2n1 | -9.72% |
| COc1cc(CNCc2ccco2)ccc1OCCO | -66.2% |
| CN(Cc1ccco1)[C@@H]1CN(Cc2ccco2)[C@@H]2CCCO[C@H]12 | 11.7% |
| O=C(NCCCNc1ccc(C(F)(F)F)cn1)c1ccc(F)cc1Br | -29.4% |
| CCOC1CCC2(CCN(C(=O)c3csnn3)CC2)c2ccccc21 (stereo unspecified) | -79.6% |
| CCC[C@H]1CN(Cc2cc(C#N)n(C)c2C)C[C@@H]1N(C)C | 20.2% |
| CN(Cc1cccnc1)C1CC2(CCN(Cc3cccnc3)CC2)C1 | -8.45% |
| COc1cc(OC)cc(C(=O)NCC(c2cccn2C)N2CCCC2)c1 (stereo unspecified) | 55.5% |
| CN(C)C[C@@H]1CCC[C@@H]2CN(c3nccc(C(F)(F)F)n3)C[C@@H]21 | 64.8% |
| CN(C)C(C)(C)CNC(=O)C(C)(C)c1ccccc1F | 53.3% |
